Reference: PubChem BioAssay AID1159580 (chemical genetic matrix, 2015)
“And” between values parts separate entries of the source, which are not always exact repeats. Identical values can stand only once. Hit rate of the full screen: of about 5,500 compounds, about 2,000 (36%) were called active. Another 18% or so got no clear call; they are omitted. Rule as the data show it: active = normalized growth mostly below about 0.91 (no sharp cut-off); inconclusive = no clear call, values can overlap the other calls; inactive = mostly above about 0.92. The list shows a part of the results.

Assay: chemical genetic growth profiling, strain panel (AID 1159580);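 also: tested at 20 µM; growth read once vehicle control cultures reached saturation at 30 °C; 1 = growth at the plate median or of vehicle wells; lower values mean less growth of the strain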
Details: S. cerevisiae deletion strains, growth OD

Measured: normalized growth

C[C@]12CCC(=O)C=C1CCC1C2C(=O)C[C@@]2(C)C1CC[C@]2(O)C(=O)CO (stereo partly drawn)
inactive: locus YAL013W, strain DEP1, stronger effect = lower value 1 | locus YAL021C, strain ccr4, stronger effect = lower value 1.01 | locus YAL026C, strain drs2, stronger effect = lower value 1 | locus YAL030W, strain snc1, stronger effect = lower value 1 | locus YBL061C, strain skt5, stronger effect = lower value 1 | locus YBR009C, strain hhf1, stronger effect = lower value 0.992 | locus YBR021W, strain FUR4, stronger effect = lower value 1 | locus YBR023C, strain chs3, stronger effect = lower value 1.01 | locus YBR171W, strain sec66, stronger effect = lower value 1.01 | locus YBR229C, strain ROT2, stronger effect = lower value 1 | locus YBR231C, strain swc5, stronger effect = lower value 0.986 | locus YBR279W, strain paf1, stronger effect = lower value 1 | locus YCL011C, strain gbp2, stronger effect = lower value 1.01 | locus YCL016C, strain dcc1, stronger effect = lower value 1 | locus YCL029C, strain bik1, stronger effect = lower value 1.01 | locus YCL061C, strain MRC1, stronger effect = lower value 0.999 | locus YCL069W, strain vba3, stronger effect = lower value 1 | locus YCR088W, strain abp1, stronger effect = lower value 1.01 | locus YDL005C, strain med2, stronger effect = lower value 0.993 | locus YDL035C, strain GPR1, stronger effect = lower value 1.02 | locus YDL040C, strain nat1, stronger effect = lower value 1 | locus YDL074C, strain BRE1, stronger effect = lower value 1.05 | locus YDL101C, strain DUN1, stronger effect = lower value 1 | locus YDL134C, strain PPH21, stronger effect = lower value 0.986 | locus YDL185W, strain tfp1, stronger effect = lower value 1.01 | locus YDL192W, strain arf1, stronger effect = lower value 1.02 | locus YDR001C, strain nth1, stronger effect = lower value 1 | locus YDR069C, strain doa4, stronger effect = lower value 0.988 | locus YDR101C, strain arx1, stronger effect = lower value 1.04 | locus YDR137W, strain rgp1, stronger effect = lower value 1.01 | locus YDR159W, strain sac3, stronger effect = lower value 0.981 | locus YDR162C, strain NBP2, stronger effect = lower value 0.984 | locus YDR195W, strain ref2 0.973 | locus YDR297W, strain sur2, stronger effect = lower value 1 | locus YDR318W, strain mcm21, stronger effect = lower value 0.986 | locus YDR334W, strain swr1, stronger effect = lower value 1.01 | locus YDR335W, strain msn5, stronger effect = lower value 1.01 | locus YDR388W, stronger effect = lower value 1.01 | locus YDR392W, strain spt3, stronger effect = lower value 0.929 | locus YDR502C, strain sam2, stronger effect = lower value 1.01 | locus YEL003W, strain gim4, stronger effect = lower value 1.01 | locus YEL037C, strain rad23, stronger effect = lower value 1.01 | locus YEL061C, strain CIN8 (second series), stronger effect = lower value 1.01 | locus YEL061C, strain CIN8, stronger effect = lower value 0.998 | locus YER015W, strain faa2, stronger effect = lower value 1 | locus YER016W, strain bim1, stronger effect = lower value 1 | locus YER110C, stronger effect = lower value 1.01 | locus YER111C, strain swi4, stronger effect = lower value 1 | locus YER155C, strain BEM2 (second series), stronger effect = lower value 1 | locus YER155C, strain BEM2, stronger effect = lower value 1 | locus YER167W, strain BCK2, stronger effect = lower value 0.994 | locus YFR010W, strain ubp6, stronger effect = lower value 1 | locus YGL078C, strain dbp3, stronger effect = lower value 1.02 | locus YGL086W, strain mad1, stronger effect = lower value 1.02 | locus YGL167C, strain pmr1, stronger effect = lower value 1 | locus YGL173C, strain kem1, stronger effect = lower value 1.01 | locus YGL227W, strain vid30, stronger effect = lower value 1 | locus YGL240W, strain doc1, stronger effect = lower value 0.975 | locus YGL248W, strain PDE1, stronger effect = lower value 0.984 | locus YGL253W, strain hxk2, stronger effect = lower value 1.01 | locus YGR078C, strain PAC10, stronger effect = lower value 0.986 | locus YGR135W, strain pre9, stronger effect = lower value 0.968 | locus YGR229C, strain SMI1, stronger effect = lower value 0.989 | locus YGR252W, strain gcn5, stronger effect = lower value 0.976 | locus YHR013C, strain ard1, stronger effect = lower value 0.979 | locus YHR027C, strain rpn1, stronger effect = lower value 1.01 | locus YHR030C, strain SLT2, stronger effect = lower value 0.995 and 0.999 | locus YHR079C, strain IRE1 (second series), stronger effect = lower value 1.01 | locus YHR079C, strain IRE1, stronger effect = lower value 0.985 | locus YHR094C, strain hxt1, stronger effect = lower value 0.996 | locus YHR129C, strain ARP1, stronger effect = lower value 1 | locus YHR142W, strain chs7, stronger effect = lower value 1.02 | locus YHR200W, strain rpn10, stronger effect = lower value 0.999 | locus YIL066C, strain RNR3, stronger effect = lower value 0.987 | locus YIL073C, strain SPO22, stronger effect = lower value 1.04 | locus YIL125W, strain kgd1, stronger effect = lower value 1.01 | locus YIR030C, strain dcg1, stronger effect = lower value 0.997 | locus YJL092W, strain hpr5, stronger effect = lower value 1.01 | locus YJL095W, strain BCK1 (second series), stronger effect = lower value 1.01 | locus YJL095W, strain BCK1, stronger effect = lower value 0.975 and 0.986 | locus YJL115W, strain asf1, stronger effect = lower value 1.01 | locus YJL129C, strain trk1, stronger effect = lower value 1.01 | locus YJL134W, strain LCB3, stronger effect = lower value 1 | locus YJL154C, strain vps35, stronger effect = lower value 1.02 | locus YJL164C, strain tpk1, stronger effect = lower value 0.996 | locus YJL166W, strain qcr8, stronger effect = lower value 0.987 | locus YJL168C, strain set2, stronger effect = lower value 1.01 | locus YJL187C, strain SWE1 (second series), stronger effect = lower value 0.994
